We go through 39 compounds from the supplement of paper PMC12494721.

Structures can show the parent of a compound that is named as a salt.

The assay concerns Clostridium sporogenes DSM 1664. The assay is described as follows: fold change of Tryptamine concentration vs plate DMSO controls (fold change (ratio)); higher = more amine produced, active = hit call of the paper (significant change in both replicates, either direction). To be noted: incubation time: 27 h, anaerobic, 37 °C. The gist of the method: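 Amines were quantified by LC–triple-quadrupole MS in dynamic MRM mode against external calibration curves, with drift correction within each batch. The samples were whole anaerobic mGAM cultures of four gut bacterial strains, grown for 27 h at 37 °C in 80 µL wells and extracted with cold acetonitrile/methanol with 0.1% formic acid, then centrifuged. Values are reported as fold change over DMSO controls on the same plate. The mean of 2 biological replicates is given.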
For the compound `CC(=O)OCC(CCn1cnc2cnc(N)nc21)COC(C)=O` [Famciclovir] (20 µM), the “fold change of Tryptamine concentration” value was 1.03 (inactive).

Regarding `COC(c1ccccc1)(c1ccccc1)[C@H](Oc1nc(C)cc(C)n1)C(=O)O` [Ambrisentan] (20 µM), the “fold change of Tryptamine concentration” value was 1.01 (inactive).

On to `C[C@H](CCC(=O)O)[C@H]1CC[C@H]2[C@@H]3[C@@H](O)C[C@@H]4C[C@H](O)CC[C@]4(C)[C@H]3CC[C@]12C` [Urosiol] (20 µM), for which the “fold change of Tryptamine concentration” value is 1.08 (inactive).

With `C=C(CC)C(=O)c1ccc(OCC(=O)O)c(Cl)c1Cl` [Ethacrynic acid] (20 µM), the “fold change of Tryptamine concentration” value is 1.01 (inactive).

Consider `C[C@]12CC[C@@H]3c4ccc(O)cc4CC[C@H]3[C@@H]1C[C@@H](O)[C@@H]2O` [Estriol] (20 µM), for which the “fold change of Tryptamine concentration” value was 1.01 (inactive).

`Cc1cc2cc3c(C)cc(=O)oc3c(C)c2o1` [Trioxsalen] (20 µM): the “fold change of Tryptamine concentration” value was 0.974 (inactive).

For the compound `O=C(Nc1cccc2c(=O)cc(-c3nnn[nH]3)oc12)c1ccc(OCCCCc2ccccc2)cc1` [Pranlukast] (20 µM), the “fold change of Tryptamine concentration” value is 0.686 (active).

Regarding `C[N+]1(C)CCC(OC(=O)C(O)(c2ccccc2)C2CCCC2)C1` (centres undefined) [Glycopyrrolate bromide] (20 µM), the “fold change of Tryptamine concentration” value is 1.01 (inactive).

Consider `CC(C)(O)c1ccccc1CC[C@@H](SCC1(CC(=O)O)CC1)c1cccc(/C=C/c2ccc3ccc(Cl)cc3n2)c1` [Montelukast] (20 µM), for which the “fold change of Tryptamine concentration” value is 0.587 (active).

`C[C@@H]1C[C@H]2[C@@H]3C[C@H](F)C4=CC(=O)C=C[C@]4(C)[C@@]3(Cl)[C@@H](O)C[C@]2(C)[C@H]1C(=O)COC(=O)C(C)(C)C` [Clocortolone pivalate] (20 µM): the “fold change of Tryptamine concentration” value is 1.04 (inactive).

On to `CCOC(=O)C1=C[C@]2(CC)CCCN3CCc4c(n1c1ccccc41)[C@@H]32` [Vinpocetine] (20 µM), for which the “fold change of Tryptamine concentration” value is 0.964 (inactive).

`Clc1ccccc1C(c1ccccc1)(c1ccccc1)n1ccnc1` [Clotrimazole] (20 µM): the “fold change of Tryptamine concentration” value is 0.977 (inactive).

Regarding `CC(C[N+](C)(C)C)OC(N)=O` (centres undefined) [Bethanechol chloride] (20 µM), the “fold change of Tryptamine concentration” value was 1.01 (inactive).

For the compound `C=CC(N)CCC(=O)O` (centres undefined) [Vigabatrin hydrochloride] (20 µM), the “fold change of Tryptamine concentration” value is 0.993 (inactive).

For the compound `C=C1C[C@@]23CC[C@H]4[C@@](C)(CCC[C@@]4(C)C(=O)O[C@@H]4O[C@H](CO)[C@@H](O)[C@H](O)[C@H]4O)[C@@H]2CC[C@]1(O[C@@H]1O[C@H](CO)[C@@H](O)[C@H](O)[C@H]1O[C@@H]1O[C@H](CO)[C@@H](O)[C@H](O)[C@H]1O)C3` [Stevioside] (50 µM), the “fold change of Tryptamine concentration” value is 0.986 (inactive).

Take `CCCN(CCC)C(=O)C(CCC(=O)O)NC(=O)c1ccccc1` (centres undefined) [Proglumide] (20 µM): the “fold change of Tryptamine concentration” value was 1.44 (active).

As for `CN1CCC(=C2c3ccccc3CC(=O)c3sccc32)CC1` [Ketotifen fumarate] (20 µM), the “fold change of Tryptamine concentration” value was 1.02 (inactive).

In the case of `Cc1ccc(-c2ncc(Cl)cc2-c2ccc(S(C)(=O)=O)cc2)cn1` [Etoricoxib] (20 µM), the “fold change of Tryptamine concentration” value is 1.16 (inactive).

`C[C@@H](O)[C@H]1C(=O)N2C(C(=O)O)=C(S[C@@H]3CN[C@H](C(=O)N(C)C)C3)[C@H](C)[C@H]12` [Meropenem] (20 µM): the “fold change of Tryptamine concentration” value is 0.0316 (active).

As to `CC(C)(C)c1ccc(C(O)CCCN2CCC(C(O)(c3ccccc3)c3ccccc3)CC2)cc1` (centres undefined) [Terfenadine] (20 µM), the “fold change of Tryptamine concentration” value was 1.06 (inactive).

For `CC(NN)c1ccccc1` (centres undefined) [Mebanazine] (20 µM), the “fold change of Tryptamine concentration” value is 1.04 (inactive).

Turning to `OCCN1CCN(CC/C=C2/c3ccccc3Sc3ccc(C(F)(F)F)cc32)CC1` [Flupentixol dihydrochloride cis-(Z)] (20 µM), the “fold change of Tryptamine concentration” value was 1.12 (inactive).

As for `C#CCN(C)CCCOc1ccc(Cl)cc1Cl` [Clorgyline hydrochloride] (20 µM), the “fold change of Tryptamine concentration” value was 0.96 (inactive).

`CN(C)C(=O)C(CCN1CCC(O)(c2ccc(Cl)cc2)CC1)(c1ccccc1)c1ccccc1` [Loperamide hydrochloride] (20 µM): the “fold change of Tryptamine concentration” value is 0.976 (inactive).

With `CC[N+](CC)(CC(=O)Nc1c(C)cccc1C)Cc1ccccc1` [Denatonium benzoate] (20 µM), the “fold change of Tryptamine concentration” value was 0.999 (inactive).

Turning to `COc1cc(C)c(/C=C/C(C)=C/C=C/C(C)=C/C(=O)O)c(C)c1C` [Acitretin] (20 µM), the “fold change of Tryptamine concentration” value is 0.967 (inactive).

Take `Nc1ccn([C@@H]2O[C@H](CO)[C@@H](O)[C@@H]2O)c(=O)n1` [Cytarabine] (20 µM): the “fold change of Tryptamine concentration” value was 0.967 (inactive).

Regarding `COc1ccc2cc([C@H](C)C(=O)O)ccc2c1` [(S)-Naproxen] (20 µM), the “fold change of Tryptamine concentration” value is 0.983 (inactive).

With `COC(=O)Nc1nc2cc(C(=O)c3ccc(F)cc3)ccc2[nH]1` [Flubendazol] (20 µM), the “fold change of Tryptamine concentration” value is 1 (inactive).

Regarding `O=C(O)COc1nn(Cc2ccccc2)c2ccccc12` [Bendazac] (20 µM), the “fold change of Tryptamine concentration” value was 0.948 (inactive).

On to `O=C(O)Cc1ccc(-c2ccccc2)cc1` [Felbinac] (20 µM), for which the “fold change of Tryptamine concentration” value was 0.994 (inactive).

Take `CCOc1ccc2c(c1)C(C)=CC(C)(C)N2` [Ethoxyquin] (20 µM): the “fold change of Tryptamine concentration” value is 1.06 (inactive).

For `CN1CC2c3ccccc3Oc3ccc(Cl)cc3C2C1` (centres undefined) [Asenapine maleate] (20 µM), the “fold change of Tryptamine concentration” value is 1.05 (inactive).

Turning to `CCOC(=O)OC(C)OC(=O)[C@@H]1N2C(=O)[C@@H](NC(=O)[C@H](N)c3ccccc3)[C@H]2SC1(C)C` (some centres undefined) [Bacampicillin hydrochloride] (20 µM), the “fold change of Tryptamine concentration” value is 0.0203 (active).

Turning to `CCCOc1ccccc1-c1nc2[nH]nnc2c(=O)[nH]1` [Zaprinast] (20 µM), the “fold change of Tryptamine concentration” value is 1.01 (inactive).

As for `CCCCC(O)c1ccccc1` (centres undefined) [Fenipentol] (20 µM), the “fold change of Tryptamine concentration” value is 0.989 (inactive).

Regarding `CN[C@H](CC(C)C)C(=O)N[C@H]1C(=O)N[C@@H](CC(N)=O)C(=O)N[C@H]2C(=O)N[C@H]3C(=O)N[C@H](C(=O)N[C@H](C(=O)O)c4cc(O)cc(O)c4-c4cc3ccc4O)[C@H](O)c3ccc(c(Cl)c3)Oc3cc2cc(c3O[C@@H]2O[C@H](CO)[C@@H](O)[C@H](O)[C@H]2O[C@H]2C[C@](C)(N)[C@H](O)[C@H](C)O2)Oc2ccc(cc2Cl)[C@H]1O` [Vancomycin hydrochloride] (20 µM), the “fold change of Tryptamine concentration” value is 0.0328 (active).

Turning to `N#Cc1ccc(Oc2ccc3c(c2)COB3O)cc1` [Crisaborole] (20 µM), the “fold change of Tryptamine concentration” value was 0.95 (inactive).

On to `COc1ccc([C@@H]2Sc3ccccc3N(CCN(C)C)C(=O)[C@@H]2OC(C)=O)cc1` [Diltiazem hydrochloride] (20 µM), for which the “fold change of Tryptamine concentration” value is 1.03 (inactive).
